{"source": "PubChem BioAssay AID652118", "about": "(Broad Institute, 2013)", "note": "Results with a measured potency or affinity are listed apart. Values without a mark were called inactive.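 The calls were made as follows: active = compounds lowering cell ATP signal whose fitted half-effect concentration is at most twice the top tested dose; inconclusive = flat curves with 30 to 70% signal loss, or poor fits; inactive = the rest.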"}
{"experiment": "HepG2 cell cytotoxicity, dose response, cytotoxicity control, ATP luminescence, dry powder (AID 652118)", "details": "HepG2 viability, CellTiter-Glo ATP luminescence, 48 h; series mostly up to 26 µM; activity change, negative = cytotoxicity: at the top concentration", "units": {"activity change, negative = cytotoxicity": "%"}}
{"smiles": "CCOC(=O)C1(CCOc2ccccc2)CCN(C(=O)c2ccc(O)c(Cl)c2)CC1", "activity change, negative = cytotoxicity": -11.1}
{"smiles": "C=CCOc1ccc(CN2CCC(CCOc3ccccc3)(C(=O)NCC)CC2)cc1Cl", "activity change, negative = cytotoxicity": -1.24}
{"smiles": "CCOC(=O)C1(CCOc2ccccc2)CCN(Cc2ccc(O)cc2)CC1", "activity change, negative = cytotoxicity": 3.84}
{"smiles": "CC(C)(C)OC(=O)C1(CCOc2ccccc2)CCN(Cc2ccc(O)c(Cl)c2)CC1", "activity change, negative = cytotoxicity": -0.39}
{"smiles": "C/C1=C\\C[C@H](OC(=O)c2ccc(O)cc2)/C(C)=C/[C@@H](O)C(C)(C)CCC1", "activity change, negative = cytotoxicity": -0.876}
{"smiles": "C=CCOc1ccc(CN2CCC(CCOc3ccccc3)(C(=O)NC3CCCC3)CC2)cc1Cl", "activity change, negative = cytotoxicity": 0.235}
{"smiles": "O=C(Nc1ccccc1)C1(CCOc2ccccc2)CCN(Cc2ccc(O)c(Cl)c2)CC1", "activity change, negative = cytotoxicity": 2.3}
{"smiles": "C=CCOc1ccc(CN2CCC(CCOc3ccccc3)(C(=O)OCC)CC2)cc1Cl", "activity change, negative = cytotoxicity": -11.7}
{"smiles": "CCOC(=O)C1(Cc2cccc(OC)c2)CCN(Cc2ccc(O)c(Cl)c2)CC1", "activity change, negative = cytotoxicity": -6.29}
{"smiles": "C=CCOc1ccc(CN2CCC(CCOc3ccccc3)(C(=O)N3CCCC3)CC2)cc1Cl", "activity change, negative = cytotoxicity": -16.6}
{"smiles": "C=CCOc1ccc(CN2CCC(CCOc3ccccc3)(C(=O)N(C)CC)CC2)cc1Cl", "activity change, negative = cytotoxicity": -7.02}
